Rows were chosen to be rich in hits. Some 10% of all compounds tested hit in one or more screens of this group.
Pf growth 48h: inhibits P. falciparum growth in the first generation, 48 h | P. falciparum luciferase growth in erythrocytes, 48 h | AID 504832 | Potency, µM (series often up to 28.7 µM), without a hit: at the top dose activity change, negative = inhibition, usual class: inhibitors | 5.9% of 310,000 active; also: % is scaled to controls: 0 for no effect and ±100 for the full control effect
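Growth was read as firefly luciferase luminescence after a 48 h, 37 C, 5% CO2 exposure of compounds to reporter-bearing P. falciparum cultures (0.1% parasitemia, 2% hematocrit final) in Albumax-supplemented RPMI 1640.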
NS1 function inh: blocks influenza NS1 protein function. Potency, µM (series often up to 46.1 µM), inactives show at the top dose activity, positive = more growth. 0.4% of 270,000 active. AID 2326; calls by dose curve; also: actives are rising curves; nearly all actives have a fitted effect of over 50% in size
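In this qHTS, NS1 from influenza A is expressed in budding yeast, where it slows growth. Cells are switched from glucose to 2% galactose medium (pH 6.0, -URA), treated with compound, and growth recovery is read at OD600.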
SARS PLpro yeast: inhibitors of SARS-CoV papain-like protease in yeast; S. cerevisiae expressing SARS-CoV PLpro, growth rescue; Potency, µM (highest dose often 32.9 µM), for inactives: at the top dose activity, positive = growth rescue, actives largely listed as activators; 0.19% of 330,000 active; calls by dose curve; also: 0% is about no effect; nearly all actives have a fitted effect of over 55% in size
Pf growth 96h: P. falciparum growth inhibition at 96 hour, primary screen for plastid delayed-death inhibitors; Potency, µM (highest dose often 28.7 µM), inactives show top-dose activity change, negative = inhibition, usual class: inhibitors; 6.9% of 320,000 active; AID 504834; P. falciparum luciferase reporter growth, 96 h; also: % is scaled to controls: 0 for no effect and ±100 for the full control effect
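Two-generation exposure (96 h) targets delayed-death phenotype. Reporter parasites carrying integrated firefly luciferase, in red cells at 2% hematocrit and 0.05% parasitemia final, kept at 37 C, 5% CO2; luminescence loss indicates inhibition.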
Numbers without * were called inactive; u = inconclusive; x = no result given; [ ] = another dose, or the depositor's remark. Unless noted, calls follow the shape of the dose curve; as a rule, active = well fitted inhibition curve with a large enough effect; inconclusive = small, poorly fitted or top-dose-only effect, or another doubt; inactive = no such curve, though single readings can be large or run the other way. Potency is read from the fitted curve at half-maximal effect.

SMILES | Pf growth 48h | NS1 function inh | SARS PLpro yeast | Pf growth 96h
CC1CN(C(=O)CCC(=O)NCCCN2CCN(Cc3ccccc3)CC2)c2cc(Cl)ccc2O1 (configuration not stated) | u | -7% | -3% | u
COc1ccccc1N1CCN(CC(O)COc2ccc(C)c(C)c2)CC1 (configuration not stated) | 10%[0.00184 µM] | -1% | 2% | 23%
CCCn1c(-c2ccc(OC)cc2)nc2nc3ccccc3nc21 | 9% | -13% | -8% | 3.7µM*
CC(=O)c1ccc(N2CCN(C(=O)CCC(=O)c3cccs3)CC2)cc1 | -17% | x | -2% | u
O=C(Nc1ccc(Cl)c(Cl)c1)Nc1ccc(N2CCCC2)c(S(=O)(=O)Nc2ccccc2Cl)c1 | 13µM* | -6% | 2% | 3.7µM*
CNC(=O)/C(C#N)=C/c1c(N(Cc2ccccc2)Cc2ccccc2)nc2c(C)cccn2c1=O | 13µM* | u | 2% | 2.9µM*
Cc1cc(C)n(-c2ccc(F)cc2CN2CCN(C3CCCC3)C(CCO)C2)n1 (configuration not stated) | 19% | 2% | 0% | 1.7µM*
Cc1ccc(C(C(=O)NC2CCCC2)N2CCc3ccccc32)cc1 (configuration not stated) | x | 11% | 6% | u
Brc1ccc2[nH]c3c(c2c1)CCC3 | 5% | -1% | -2% | 6%
O=C(NC(Cc1ccccc1)C(=O)O)NC12CC3CC(CC(C3)C1)C2 (configuration not stated) | -7% | 29% | 2% | u
Cn1c2c(c3ccccc31)CCN1CCC[C@]21c1ccccc1 | 1%[0.00184 µM] | -1% | 0% | 8.3µM*
O=C(O)CCCn1ccc2cc(S(=O)(=O)N3CCCC3)ccc21 | 3% | 7% | -2% | 13µM*
COc1ccccc1CNC(=O)CCn1c(=O)[nH]c2ccsc2c1=O | 1µM* | 2% | -7% | u
CCOc1ccc(CNC(=O)Cn2c(=O)c3cccn3c3ccccc32)cc1 | 13% | 11% | -2% | u
COc1ccc(-c2nnc3sc(CCN4C(=O)c5ccccc5C4=O)nn23)cc1 | 5.2µM* | -31% | -3% | u
COc1ccc(C(=O)C2CCCN(C(=O)CSC)C2)cc1OC (configuration not stated) | 19% | 24% | -6% | 13µM*
COc1ccc(C(=O)N/N=C/c2ccc(OC)c(CN3CCc4cc(OC)c(OC)cc4C3C)c2)cc1 (configuration not stated) | 9.3µM* | x | -2% | -34%
Cc1cc(C)c(C2=NOC3C4CCC(C4)C23)c(C)c1 (configuration not stated) | -14% | 6% | 43% | -24%
C/C(=N/NS(=O)(=O)c1ccc(C)cc1)c1c[nH]c2ccccc12 | 0% | -7% | -6% | 1.3µM*
Cc1c(C(=O)N2CCN(c3ccc(F)cc3)CC2)sc2ncnc(N3CCN(c4ccccn4)CC3)c12 | 10µM* | -50% | 2% | 12%
COc1ccc(Cl)cc1C(Nc1cccnc1)c1ccc2cccnc2c1O (configuration not stated) | 5.2µM* | -35% | -8% | u
CC(=O)Nc1ccc(-c2csc(NC(=O)Cc3cccc(F)c3)n2)cc1 | -22% | 22% | 1% | -13%
O=C(NNS(=O)(=O)c1ccccc1F)c1ccccc1-n1cccc1 | 6% | 2% | 4% | 7%
CCOc1ccc(C2SCC(=O)N2c2c(C)n(C)n(-c3ccccc3)c2=O)cc1 (configuration not stated) | 12% | -3% | -7% | 9%
CCC(=O)N1CCC2(CC1)Oc1ccc(F)cc1C(=O)C21CC(c2cccnc2)=NO1 (configuration not stated) | 48% | -4% | 1% | 27%
SMILES | Pf growth 48h | NS1 function inh | SARS PLpro yeast | Pf growth 96h
O=C(NCCCc1ccccc1)c1ccccc1 | 30% | -11% | u | 9.3µM*
CC1=NN(c2ccccc2)C(=O)/C1=C/c1cn(C)c2ccccc12 | u | -11% | 0% | 7.4µM*
CCOC(=O)[C@H]1[C@H]2COc3ccc(Br)cc3[C@@H]2N2C(=O)CN(Cc3ccc(C)cc3)C(=O)[C@@]12C | 15µM* | x | -1% | u
COc1cc2c(cc1OC)CN(C(=O)C1CCN(S(=O)(=O)c3ccccc3F)CC1)CC2 | -19% | 5% | 0% | u
O=C(NC(=S)Nc1cccc2cc(O)ccc12)c1ccccc1Br | -26% | 9% | -4% | 13µM*
C/C(=N\NC(=S)NC1CCCCC1)c1ccc(Cl)c(Cl)c1 | 2.3µM* | 6% | -1% | 4.1µM*
CC1=Nc2cc(C(=O)NCc3ccco3)ccc2Sc2ccc(C)cc21 | 4.1µM* | 18% | -23% | 1.9µM*
CC(C)Cn1c(-c2ccco2)nc2c(c(=O)c3ccccc3n2C)c1=O | 1.3µM* | -14% | -10% | 1.2µM*
COc1cc2c(cc1OC)-c1cc(N3CCc4ccccc43)nc(=O)n1CC2 | u | -2% | 0% | 12µM*
COc1ccc(C(=O)NCc2nnc(SCC(=O)NC3CCCCC3)o2)cc1 | 8% | 5% | -1% | -23%
COc1cccc(C(C(=O)NC2CCCC2)N(C(=O)c2ccco2)c2ccc(C(C)=O)cc2)c1OC (configuration not stated) | u | -4% | -2% | -6%
CCCn1c(SCC(=O)NCc2ccc3c(c2)OCO3)n[nH]c1=O | -28% | x | 5% | -30%
CC1CCCCC1NC(=O)NC(=O)COC(=O)c1nccnc1N (configuration not stated) | x | x | -7% | x
CCCCCn1c(N2CCN(c3cccc(Cl)c3)CC2)nc2c1c(=O)[nH]c(=O)n2C | x | -51% | 0% | 5.9µM*
Cc1ccc2[nH]c(=O)c(CN(CC3CCCO3)C(=S)Nc3ccccc3)cc2c1 (configuration not stated) | u | 5% | 25% | 8%
O=C(Nc1cc([N+](=O)[O-])ccc1N1CCOCC1)c1cccs1 | 9% | 2% | 2% | 38%
COc1ccc2[nH]c3c(c2c1)CCN1C(=O)C(CC(=O)NCCN2CCOCC2)C[C@H](C(=O)N2CCOCC2)[C@@]31C (some centres not stated) | x | x | -1% | x
CCOC(=O)C1CCCN(c2c(NCC3CCCO3)c(=O)c2=O)C1 (configuration not stated) | x | -4% | -3% | -18%
COc1ccc(OC)c(/C=N/NC(=O)c2nnn(-c3nonc3N)c2-c2cccs2)c1 | 43% | 5% | 5% | 21%
CCOc1ccc(CCNC(=O)CCCn2c(=O)c3cccn3c3cccnc32)cc1OCC | u | 0% | 3% | -18%
Cc1ccc(S(=O)(=O)N(C)c2c(C)ccc(S(N)(=O)=O)c2C)cc1 | -1% | -2% | 0% | 11%
CSCC[C@H](NC(=O)C(C)Oc1ccc(Cl)cc1)c1nc2ccccc2[nH]1 (some centres not stated) | u | -1% | -22% | 6.6µM*
CCC(C)N(C(=O)CSc1nnc(COc2ccccc2F)n1N)C1CCS(=O)(=O)C1 (configuration not stated) | -16% | x | -6% | 14%
COc1cc(C(C(=O)NCc2ccccc2)N(Cc2ccco2)C(=O)c2cnccn2)cc(OC)c1OC (configuration not stated) | 9.3µM* | x | -1% | 9%
CN(C(=O)Cc1c(C(=O)O)n(C)c2ccccc12)c1cccc(C(F)(F)F)c1 | 26% | 4% | -1% | 41%
CCOC(=O)C1CCN(C(C(=O)NC2CCCC2)c2ccc(C)cc2)CC1 (configuration not stated) | x | 2% | -8% | 10µM*
NS(=O)(=O)c1ccc(NC(=O)c2ccc(OCC3CCCO3)cc2)cc1 (configuration not stated) | x | x | 4% | x
CC1(C)Cc2c(cnn2-c2ccccc2)C(NC(=O)CCCN2CCCCC2=O)C1 (configuration not stated) | -8% | 9% | 21% | 6.6µM*

Source: PubChem BioAssay
